The values below come from PubChem BioAssay (NCATS).

Results filed as inconclusive are left out. Unmarked numbers belong to inactive results. The source made the active and inactive calls. Calls come from the whole dose curve; as a rule, active = well fitted cell-killing curve with a large enough effect; inconclusive = small, poorly fitted or top-dose-only effect, or effect the other way; inactive = no such curve, though single readings can be large or run the other way.
Potency is the fitted concentration of half-maximal effect.

The nature of the experiment: Quantitative High-Throughput drug screen in 47 multiple myeloma cell lines against the NCATS MIPE library collection: U266_ATCC cell viability assay (AID 1919864). Note: nearly all actives have a fitted effect of over 35% in size. The following applies: U266 myeloma viability, CellTiter-Glo ATP luminescence, 48 h; series mostly up to 45.8 µM; viability (% of DMSO control): at the top concentration. From the text: PI: Beverly A. Mock Ph.D.
Laboratory of Cancer Biology and Genetics,
Center for Cancer Research, National Cancer Institute,
National Institute of Health, Bethesda, Maryland
Drug resistance and disease progression are common in multiple myeloma (MM) patients, underscoring the need for new therapeutic combinations. […] We hypothesized that effective combinations would reduce MYC expression and enhance p16 activity. […] These preclinical data identify potentially useful drug combinations for evaluation in drug-resistant MM and reveal potential mechanisms of combined drug sensitivity.
Described herein is the primary MIPE qHTS used to cherrypick compounds. Validated compounds were then further tested for potential synergistic activiy.
[1] Peat TJ, Gaikwad SM, Dubois W, Gyabaah-Kessie N, Zhang S, Gorjifard S, Phyo Z, Andres M, Hughitt VK, Simpson RM, Miller MA, Girvin AT, Taylor A, Williams D, D'Antonio N, Zhang Y, Rajagopalan A, Flietner E, Wilson K, Zhang X, Shinn P, Klumpp-Thomas C, McKnight C, Itkin Z, Chen L, Kazandijian D, Zhang J, Michalowski AM, Simmons JK, Keats J, Thomas CJ, Mock BA. Drug combinations identified by high-throughput screening promote cell cycle transition and upregulate Smad pathways in myeloma. Cancer Lett. 2023 Aug 1;568:216284. doi: 10.1016/j.canlet.2023.216284. Epub 2023 Jun 24. PMID: 37356470; PMCID: PMC10408729.
SEQUENCE No. (e.g., 1, 2, 3, etc.); […] (e.g., Cells, Incubation, Reagent, etc.); VALUE and DESCRIPTION.
1; Cells; 5 uL; white, solid bottom 1536-well Greiner assay plate.
2; Compounds; 23 nL; Kalypsis pin tool (Wako USA) equipped with a 1536-well pin head to transfer to the assay plates.
3; Incubation; 48 hours; 37C incubation.
4; Reagent;5uL; CellTiter Glo (Promega).
5; Detector; 425V; Luminescence; Viewlux PerkinElmer.
NOTES (numbers refer to Sequence numbers above)
1. The cell-based screening methods employed in this study were like those previously published. Briefly, the corresponding myeloma cell lines were screened in 1,536-well plates with 500 cells, 5-uL per well for inhibition of cell viability (assessed by measuring ATP levels with CellTiterGlo).
2. NCATS MIPE 4.0 library of approved and investigational drugs were added using the Kalypsis pin tool. Wells treated with DMSO only for 100% viability and media only for 0% viability were used as controls.
3. The assay plates were covered and incubated for 48 hours in a 37C, 5% CO2 incubator with controlled humidity.
4. After 48 hours, CellTilter-GloTM luminescent substrate mix (Promega) reagent was added to the assay plate and plates we incubated for 5 min at room temperature.
5. Signal was measured as median relative luminescence units on a ViewLux (PerkinElmer) multiplate reader.
[1] Heske CM, Davis MI, Baumgart JT, Wilson K, Gormally MV, Chen L, Zhang X, Ceribelli M, Duveau DY, Guha R, Ferrer M, Arnaldez FI, Ji J, Tran HL, Zhang Y, Mendoza A, Helman LJ, Thomas CJ. Matrix Screen Identifies Synergistic Combination of PARP Inhibitors and Nicotinamide Phosphoribosyltransferase (NAMPT) Inhibitors in Ewing Sarcoma. Clin Cancer Res. 2017 Dec 1;23(23):7301-7311. doi: 10.1158/1078-0432.CCR-17-1121. Epub 2017 Sep 12. PMID: 28899971; PMCID: PMC6636827.
(Cellular ATP, detected with luciferase, serves as a proxy for viable cell number.)
As to `C[Se]CCC(N)C(=O)O` (stereo not given), the “viability (% of DMSO control)” value was 115% [at 92.2 µM].

For `CN1C(C(=O)Nc2ccccn2)=C(O)c2sccc2S1(=O)=O`, the “viability (% of DMSO control)” value was 142%. `Cc1ccc(S(=O)(=O)NC(=O)NN2CC3CCCC3C2)cc1` (stereo not given): the Potency is 20.9 µM (active).

Turning to `Cc1nc(Nc2ncc(C(=O)Nc3c(C)cccc3Cl)s2)cc(N2CCN(CCO)CC2)n1`, the Potency was 16.6 µM (active).

For `Nc1nc(N)c(N=O)c(OCC2CCCCC2)n1`, the Potency was 16.6 µM (active). On the same count and under the same terms, under `Cc1cc(Cl)ccc1OCCCC(=O)NO` stands 14.8 µM (active). As for `CC(C)[N+]1(C)[C@@H]2CC[C@H]1CC(OC(=O)C(CO)c1ccccc1)C2` (stereo not given in full), the “viability (% of DMSO control)” value was 144%. In the case of `OC(CN1CCN(c2cccc(Cl)c2)CC1)C(c1ccccc1)c1ccccc1` (stereo not given), the Potency is 10.5 µM (active). Consider `CCC1=C(C)CN(C(=O)NCCc2ccc(S(=O)(=O)NC(=O)NC3CCC(C)CC3)cc2)C1=O` (stereo not given), for which the “viability (% of DMSO control)” value is 114%. The same measure, in the same setting: next, `CCN(CCO)CCCC(C)Nc1ccnc2cc(Cl)ccc12` (stereo not given): 115%. Still for that read-out and setting: under `O=C1c2ccccc2-c2n[nH]c3cccc1c23` stands 105%. Regarding `CN(C)CCCC1(c2ccc(F)cc2)OCc2cc(C#N)ccc21` (stereo not given), the Potency was 23.5 µM (active). Take `COc1cc2c(N3CCN(C(=O)Nc4ccc(OC(C)C)cc4)CC3)ncnc2cc1OCCCN1CCCCC1`: the Potency is 23.5 µM (active). Regarding `CC(C)Oc1ccc2c(=O)c(-c3ccccc3)coc2c1`, the “viability (% of DMSO control)” value was 114%. On to `CNC[C@H](O)c1ccc(O)c(O)c1`, for which the Potency is 38.2 µM (active). The same measure, in the same setting: under `COC(=O)C1=C(C)NC(C)=C(C(=O)OC(C)C)C1c1cccc2nonc12` (stereo not given) stands 3.72 µM (active); under `CN(C)c1ccc2nc3ccc(=[N+](C)C)cc-3sc2c1`, 8.33 µM (active). On to `C=CCc1cc(OC)c(O)c(C(=O)NCCO)c1`, for which the “viability (% of DMSO control)” value was 119%.

In the case of `COc1cc(OC)c(C(=O)CCCN2CCCC2)c(OC)c1`, the “viability (% of DMSO control)” value is 125%. Regarding `CCC[C@@H]1C[C@@H](C(=O)N[C@@H]([C@H]2O[C@H](SC)[C@H](O)[C@@H](O)[C@H]2O)[C@@H](C)O)N(C)C1`, the “viability (% of DMSO control)” value is 131%. On the same count and under the same terms, under `Cc1cc2c(s1)Nc1ccccc1N=C2N1CCN(C)CC1` stands 120%; under `NNc1nncc2ccccc12`, 146%; under `COCCCOc1ccnc(CS(=O)c2nc3ccccc3[nH]2)c1C` (stereo not given), 131%. As for `COc1c(O)cc2c(c1O)[C@@H]1O[C@H](CO)[C@@H](O)[C@H](O)[C@H]1OC2=O`, the “viability (% of DMSO control)” value was 130%. On the same count and under the same terms, next, `Oc1ccc(OCc2ccccc2)cc1`: 136%. For `COc1cc(Nc2c(C#N)cnc3cc(OCCCN4CCN(C)CC4)c(OC)cc23)c(Cl)cc1Cl`, the Potency is 23.5 µM (active). Still for that read-out and setting: under `CN(c1nccc(=O)[nH]1)C1CCN(c2nc3ccccc3n2Cc2ccc(F)cc2)CC1` stands 11.8 µM (active).

Consider `CCN(CC)CCOc1ccc(Cc2ccccc2)cc1`, for which the Potency is 20.9 µM (active). Turning to `O=C(CS(=O)Cc1ccco1)NCC=CCOc1cc(CN2CCCCC2)ccn1` (stereo not given), the “viability (% of DMSO control)” value was 94.9%.

Take `c1cnc2cc3c(cc2n1)C1CNCC3C1`: the “viability (% of DMSO control)” value is 139%. The same measure, in the same setting: next, `Nc1cc(C(Cl)=C(Cl)Cl)c(S(N)(=O)=O)cc1S(N)(=O)=O`: 127%. As for `O=C(O)c1cccc(-c2noc(-c3ccccc3F)n2)c1`, the Potency is 18.7 µM (active). Same read-out and setting: next, `CCCCc1ccc2nc(NC(=O)OC)[nH]c2c1`: 0.743 µM (active); `CCN(CC)C(=S)SSC(=S)N(CC)CC`: 0.0059 µM (active). Regarding `O=C1NC(=O)C(c2ccccc2[N+](=O)[O-])=C1Nc1ccc(O)c(Cl)c1`, the “viability (% of DMSO control)” value was 108%.

For `O=C(c1ccccc1)c1ccc2n1CCC2C(=O)O` (stereo not given), the Potency was 3.72 µM (active). `CN(C)C(=O)COC(=O)Cc1ccc(OC(=O)c2ccc(N=C(N)N)cc2)cc1`: the Potency was 26.4 µM (active). Take `CC1(C)CCC(C)(C)c2cc(NC(=O)c3ccc(C(=O)O)cc3)ccc21`: the “viability (% of DMSO control)” value is 109%.

`O=C(NCC1CCCCN1)c1cc(OCC(F)(F)F)ccc1OCC(F)(F)F` (stereo not given): the Potency is 9.35 µM (active). On the same count and under the same terms, next, `O=c1cc(N2CCOCC2)oc2c(-c3ccccc3)cccc12`: 18.7 µM (active).
